Experiment [1] deals with Mast/stem cell growth factor receptor Kit (Homo sapiens) (UniProt P10721). The note with it: at 1 µM.
The test system of experiment [2] is Mast/stem cell growth factor receptor Kit (Homo sapiens), P10721 [D816V]. The note with it: at 0.1 µM.
Experiment [3] shares this test system. The note with it: at 1 µM.
For experiment [4], the system named is Mast/stem cell growth factor receptor Kit (Homo sapiens), P10721 [T670I]. The note with it: at 0.1 µM.
For experiment [5] the test system is unchanged. The note with it: at 1 µM.
Experiment [6] concerns Mast/stem cell growth factor receptor Kit (Homo sapiens), P10721 [V560G]. The note with it: at 0.1 µM.
Mast/stem cell growth factor receptor Kit (Homo sapiens), P10721 [V560G], sequence (P10721 whole entry V560G): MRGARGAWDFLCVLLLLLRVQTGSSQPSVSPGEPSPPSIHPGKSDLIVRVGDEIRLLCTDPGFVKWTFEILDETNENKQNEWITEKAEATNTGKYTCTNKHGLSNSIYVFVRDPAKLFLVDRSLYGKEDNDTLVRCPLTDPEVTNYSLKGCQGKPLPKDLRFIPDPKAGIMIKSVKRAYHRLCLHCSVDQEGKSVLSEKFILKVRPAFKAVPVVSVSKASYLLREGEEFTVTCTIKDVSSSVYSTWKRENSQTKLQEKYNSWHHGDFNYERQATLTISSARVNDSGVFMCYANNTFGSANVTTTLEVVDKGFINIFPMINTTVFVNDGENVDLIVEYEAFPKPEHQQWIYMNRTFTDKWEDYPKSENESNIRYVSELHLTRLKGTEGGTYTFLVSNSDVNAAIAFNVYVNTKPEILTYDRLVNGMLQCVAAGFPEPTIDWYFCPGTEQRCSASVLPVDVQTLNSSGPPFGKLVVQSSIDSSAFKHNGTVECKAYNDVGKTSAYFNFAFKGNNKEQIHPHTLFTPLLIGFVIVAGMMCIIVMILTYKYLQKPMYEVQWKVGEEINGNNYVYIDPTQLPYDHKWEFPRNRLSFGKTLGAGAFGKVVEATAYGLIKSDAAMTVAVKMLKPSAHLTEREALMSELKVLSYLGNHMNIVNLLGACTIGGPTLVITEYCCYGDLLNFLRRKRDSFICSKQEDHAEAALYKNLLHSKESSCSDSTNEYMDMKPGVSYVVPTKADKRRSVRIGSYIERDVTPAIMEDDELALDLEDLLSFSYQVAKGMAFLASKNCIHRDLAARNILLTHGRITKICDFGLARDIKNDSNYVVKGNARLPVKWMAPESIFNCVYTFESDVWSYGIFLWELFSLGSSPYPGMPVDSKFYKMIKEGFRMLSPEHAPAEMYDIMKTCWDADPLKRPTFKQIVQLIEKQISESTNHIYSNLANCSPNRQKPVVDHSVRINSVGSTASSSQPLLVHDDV
For experiment [7] the test system is unchanged. The note with it: at 1 µM.
The target in experiment [8] is Tyrosine-protein kinase Lck (Homo sapiens) (UniProt P06239). The note with it: at 0.1 µM.
Tyrosine-protein kinase Lck (Homo sapiens), sequence (P06239 2-509 limits assumed): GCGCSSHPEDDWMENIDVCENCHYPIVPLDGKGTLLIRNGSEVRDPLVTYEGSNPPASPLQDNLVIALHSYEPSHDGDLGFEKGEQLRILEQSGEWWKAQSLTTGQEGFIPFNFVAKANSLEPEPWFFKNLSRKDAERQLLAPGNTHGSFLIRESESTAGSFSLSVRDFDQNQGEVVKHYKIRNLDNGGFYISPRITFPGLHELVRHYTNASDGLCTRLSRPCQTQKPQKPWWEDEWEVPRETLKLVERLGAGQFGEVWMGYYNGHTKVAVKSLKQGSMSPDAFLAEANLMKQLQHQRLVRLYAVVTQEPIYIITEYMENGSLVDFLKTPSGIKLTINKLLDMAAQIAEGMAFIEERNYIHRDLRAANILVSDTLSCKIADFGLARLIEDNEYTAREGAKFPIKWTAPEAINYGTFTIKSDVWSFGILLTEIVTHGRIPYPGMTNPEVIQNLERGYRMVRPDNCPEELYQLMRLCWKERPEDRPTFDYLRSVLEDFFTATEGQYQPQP
Experiment [9] shares this target. The note with it: at 1 µM.
Experiment [10] has as its target Leukocyte tyrosine kinase receptor (Homo sapiens) (UniProt P29376). The note with it: at 0.1 µM.
Experiment [11] has the same target. The note with it: at 1 µM.
Experiment [12] concerns the target Tyrosine-protein kinase Lyn (Homo sapiens) (UniProt P07948). The note with it: at 0.1 µM.
The target is the same in experiment [13]. The note with it: at 1 µM.
For experiment [14] the target is unchanged. The note with it: at 0.1 µM. The source holds these as a separate data set.
For experiment [15] the target is unchanged. The note with it: at 1 µM. The source holds these as a separate data set.
The target in experiment [16] is T1, Tyrosine-protein kinase Mer (Homo sapiens) (UniProt Q12866).
T1 sequence (whole entry): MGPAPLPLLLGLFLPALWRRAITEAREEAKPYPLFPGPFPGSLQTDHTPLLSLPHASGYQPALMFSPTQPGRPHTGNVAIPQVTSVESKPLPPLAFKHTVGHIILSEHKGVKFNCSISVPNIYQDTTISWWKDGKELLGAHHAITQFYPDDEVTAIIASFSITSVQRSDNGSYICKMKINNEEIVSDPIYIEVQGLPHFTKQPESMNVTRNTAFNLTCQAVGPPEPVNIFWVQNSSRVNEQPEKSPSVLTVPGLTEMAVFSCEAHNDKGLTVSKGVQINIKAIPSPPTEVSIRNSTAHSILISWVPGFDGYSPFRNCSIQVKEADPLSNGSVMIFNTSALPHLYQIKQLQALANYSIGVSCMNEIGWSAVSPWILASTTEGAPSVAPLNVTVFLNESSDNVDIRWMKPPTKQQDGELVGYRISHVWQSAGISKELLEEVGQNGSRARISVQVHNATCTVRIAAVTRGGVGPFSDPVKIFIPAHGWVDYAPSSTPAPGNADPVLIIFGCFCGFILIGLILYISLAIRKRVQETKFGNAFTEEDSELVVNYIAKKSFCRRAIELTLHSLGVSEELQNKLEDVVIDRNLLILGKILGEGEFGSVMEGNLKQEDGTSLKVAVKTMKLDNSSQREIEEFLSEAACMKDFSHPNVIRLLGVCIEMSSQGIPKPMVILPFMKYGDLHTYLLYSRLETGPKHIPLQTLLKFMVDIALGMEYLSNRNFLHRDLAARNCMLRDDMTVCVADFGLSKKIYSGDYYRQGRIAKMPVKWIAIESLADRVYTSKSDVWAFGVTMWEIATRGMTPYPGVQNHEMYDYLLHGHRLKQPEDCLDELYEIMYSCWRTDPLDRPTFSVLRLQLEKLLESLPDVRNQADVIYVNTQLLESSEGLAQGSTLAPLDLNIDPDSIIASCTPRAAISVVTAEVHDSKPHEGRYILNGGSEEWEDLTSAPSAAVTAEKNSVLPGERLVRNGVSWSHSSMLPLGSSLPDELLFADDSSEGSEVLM
The note with it: at 0.1 µM.

Experiment [17] concerns the target T1, Tyrosine-protein kinase Mer (Homo sapiens). The note with it: at 1 µM.
Experiment [18] addresses Hepatocyte growth factor receptor (Homo sapiens) (UniProt P08581). The note with it: at 0.1 µM.
The target is the same in experiment [19]. The note with it: at 1 µM.
The target in experiment [20] is T2, Muscle, skeletal receptor tyrosine-protein kinase (Homo sapiens) (UniProt O15146).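 Also: values are mean inhibition of MuSK from the GSK PKIS kinase screening panel.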
T2 sequence (whole entry): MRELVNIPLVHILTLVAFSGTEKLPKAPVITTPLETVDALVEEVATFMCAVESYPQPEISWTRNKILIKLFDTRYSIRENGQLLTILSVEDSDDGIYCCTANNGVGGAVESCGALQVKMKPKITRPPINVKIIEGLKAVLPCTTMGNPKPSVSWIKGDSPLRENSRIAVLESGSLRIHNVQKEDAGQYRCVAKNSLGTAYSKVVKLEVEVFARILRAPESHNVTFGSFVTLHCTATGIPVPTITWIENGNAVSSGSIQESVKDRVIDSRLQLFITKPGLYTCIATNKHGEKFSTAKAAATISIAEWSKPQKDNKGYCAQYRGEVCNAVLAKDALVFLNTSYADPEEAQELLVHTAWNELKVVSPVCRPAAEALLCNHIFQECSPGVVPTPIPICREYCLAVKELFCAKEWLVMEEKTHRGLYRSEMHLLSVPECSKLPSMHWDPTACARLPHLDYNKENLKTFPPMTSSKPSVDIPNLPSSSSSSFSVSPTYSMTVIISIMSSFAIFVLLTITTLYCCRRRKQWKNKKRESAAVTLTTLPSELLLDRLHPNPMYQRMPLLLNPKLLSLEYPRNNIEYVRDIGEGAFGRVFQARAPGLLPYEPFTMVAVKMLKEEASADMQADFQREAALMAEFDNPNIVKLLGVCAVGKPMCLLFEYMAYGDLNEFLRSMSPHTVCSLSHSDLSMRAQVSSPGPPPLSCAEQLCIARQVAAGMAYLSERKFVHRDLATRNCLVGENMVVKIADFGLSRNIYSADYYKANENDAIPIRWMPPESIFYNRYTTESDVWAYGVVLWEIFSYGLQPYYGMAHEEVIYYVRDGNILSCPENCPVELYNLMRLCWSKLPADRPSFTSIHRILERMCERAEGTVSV
The note with it: at 0.1 µM.

Mast/stem cell growth factor receptor Kit (Homo sapiens), sequence (P10721 whole entry): as the sequence (P10721 whole entry V560G) above, with G560V counted along it
Mast/stem cell growth factor receptor Kit (Homo sapiens), P10721 [T670I], sequence (P10721 whole entry T670I): as the sequence (P10721 whole entry V560G) above, with G560V, T670I counted along it
Hepatocyte growth factor receptor (Homo sapiens), sequence (P08581 whole entry): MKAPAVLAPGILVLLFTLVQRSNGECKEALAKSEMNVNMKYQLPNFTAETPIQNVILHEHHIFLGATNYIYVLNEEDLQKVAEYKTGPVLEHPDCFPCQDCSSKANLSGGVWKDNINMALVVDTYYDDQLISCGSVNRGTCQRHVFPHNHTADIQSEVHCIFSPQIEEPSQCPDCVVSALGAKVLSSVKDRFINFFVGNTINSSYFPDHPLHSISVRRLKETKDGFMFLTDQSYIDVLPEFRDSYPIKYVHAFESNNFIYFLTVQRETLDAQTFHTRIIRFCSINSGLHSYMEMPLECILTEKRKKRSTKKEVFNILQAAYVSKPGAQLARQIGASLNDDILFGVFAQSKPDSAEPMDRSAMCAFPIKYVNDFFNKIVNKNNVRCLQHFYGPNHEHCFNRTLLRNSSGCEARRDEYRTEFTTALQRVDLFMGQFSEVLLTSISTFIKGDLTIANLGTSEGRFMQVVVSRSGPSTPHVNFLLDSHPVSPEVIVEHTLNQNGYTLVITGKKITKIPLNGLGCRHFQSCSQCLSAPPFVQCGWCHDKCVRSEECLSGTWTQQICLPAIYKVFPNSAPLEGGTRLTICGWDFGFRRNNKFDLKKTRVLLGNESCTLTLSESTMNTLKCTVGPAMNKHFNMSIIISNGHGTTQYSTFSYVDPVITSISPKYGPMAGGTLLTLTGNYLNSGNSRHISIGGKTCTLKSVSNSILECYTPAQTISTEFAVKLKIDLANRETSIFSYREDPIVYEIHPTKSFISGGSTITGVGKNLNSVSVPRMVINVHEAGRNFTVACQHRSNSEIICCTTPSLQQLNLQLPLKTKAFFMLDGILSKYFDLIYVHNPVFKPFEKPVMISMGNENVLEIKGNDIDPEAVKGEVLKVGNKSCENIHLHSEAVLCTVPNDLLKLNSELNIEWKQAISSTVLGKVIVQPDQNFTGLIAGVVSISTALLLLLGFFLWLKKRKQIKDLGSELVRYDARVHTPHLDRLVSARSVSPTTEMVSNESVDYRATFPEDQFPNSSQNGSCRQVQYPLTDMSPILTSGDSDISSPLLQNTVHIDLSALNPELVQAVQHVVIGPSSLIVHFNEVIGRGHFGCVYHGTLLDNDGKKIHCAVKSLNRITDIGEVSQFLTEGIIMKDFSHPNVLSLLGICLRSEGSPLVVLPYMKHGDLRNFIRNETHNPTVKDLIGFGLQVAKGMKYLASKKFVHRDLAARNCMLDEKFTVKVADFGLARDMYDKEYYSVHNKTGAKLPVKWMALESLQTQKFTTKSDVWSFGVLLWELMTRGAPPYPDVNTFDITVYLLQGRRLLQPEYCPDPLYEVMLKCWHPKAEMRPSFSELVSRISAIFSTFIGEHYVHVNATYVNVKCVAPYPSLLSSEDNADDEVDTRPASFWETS
Mast/stem cell growth factor receptor Kit (Homo sapiens), P10721 [D816V], sequence (P10721 whole entry D816V): as the sequence (P10721 whole entry V560G) above, with G560V, D816V counted along it
Tyrosine-protein kinase Lyn (Homo sapiens), sequence (P07948 2-512 limits assumed): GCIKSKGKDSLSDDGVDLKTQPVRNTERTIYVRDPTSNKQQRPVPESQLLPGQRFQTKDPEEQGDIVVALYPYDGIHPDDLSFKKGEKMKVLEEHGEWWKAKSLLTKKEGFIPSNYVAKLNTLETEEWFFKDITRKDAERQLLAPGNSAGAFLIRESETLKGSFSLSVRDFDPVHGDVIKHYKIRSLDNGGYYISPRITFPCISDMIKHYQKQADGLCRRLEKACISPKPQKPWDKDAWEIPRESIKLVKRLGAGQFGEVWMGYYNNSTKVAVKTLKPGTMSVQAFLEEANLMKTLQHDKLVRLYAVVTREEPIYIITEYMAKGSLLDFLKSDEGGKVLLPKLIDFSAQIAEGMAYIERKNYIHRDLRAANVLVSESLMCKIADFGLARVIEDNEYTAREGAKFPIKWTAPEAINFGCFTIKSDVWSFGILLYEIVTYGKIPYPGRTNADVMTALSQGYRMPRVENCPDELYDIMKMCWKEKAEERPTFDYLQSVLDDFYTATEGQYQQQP
Leukocyte tyrosine kinase receptor (Homo sapiens), sequence (P29376 whole entry): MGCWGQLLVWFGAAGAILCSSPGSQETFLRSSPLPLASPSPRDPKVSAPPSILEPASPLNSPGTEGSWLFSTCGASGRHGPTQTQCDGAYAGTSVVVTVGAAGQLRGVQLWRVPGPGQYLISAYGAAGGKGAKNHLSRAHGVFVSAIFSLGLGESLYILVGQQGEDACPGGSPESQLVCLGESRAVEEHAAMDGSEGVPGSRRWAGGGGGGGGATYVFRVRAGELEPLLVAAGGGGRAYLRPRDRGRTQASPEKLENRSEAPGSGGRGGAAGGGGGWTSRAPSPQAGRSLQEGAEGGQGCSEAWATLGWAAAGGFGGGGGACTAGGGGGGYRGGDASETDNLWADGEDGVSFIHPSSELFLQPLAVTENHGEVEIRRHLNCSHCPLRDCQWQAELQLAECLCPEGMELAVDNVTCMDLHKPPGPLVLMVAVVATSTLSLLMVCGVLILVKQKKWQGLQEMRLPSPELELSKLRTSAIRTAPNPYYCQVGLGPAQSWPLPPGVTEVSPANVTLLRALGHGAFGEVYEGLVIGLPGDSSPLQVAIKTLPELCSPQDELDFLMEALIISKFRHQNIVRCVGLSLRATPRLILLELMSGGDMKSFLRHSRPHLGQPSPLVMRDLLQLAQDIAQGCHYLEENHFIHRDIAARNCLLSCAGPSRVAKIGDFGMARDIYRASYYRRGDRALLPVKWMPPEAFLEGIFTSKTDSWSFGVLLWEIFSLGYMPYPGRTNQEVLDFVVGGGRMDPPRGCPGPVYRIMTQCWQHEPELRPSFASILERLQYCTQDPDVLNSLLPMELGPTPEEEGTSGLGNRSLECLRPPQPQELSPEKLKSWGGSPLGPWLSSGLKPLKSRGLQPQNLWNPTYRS

Consider `CCc1cccc(NC(=O)Nc2ccc(Oc3ccc4nc(NC(=O)OC)[nH]c4c3)cc2)c1`, for which the inhibition in experiment [1] worked out at 93%; in experiment [2] it was 0.55%; in [3], 0%; in [4], 58.6%; in experiment [5] it was 69.8%; in [6], 65.6%. Moreover, the inhibition in [7] stood at 74.1%; in experiment [8], 5.87%; in experiment [9], 8.47%; in [10], 1.87%; in [11], 0.04%; in experiment [12], 10%. Further, the inhibition in [13] was found to be 20.8%; in experiment [14], 7.66%; in experiment [15], 15.2%; in [16], 2.96%; in experiment [17], 3.11%; in experiment [18], 15.7%. Further, the results for the inhibition in [19] and in experiment [20] were 27.4% and 16.2%, respectively.

For the molecule `Cc1ccc(C(=O)NC2CCCCC2)cc1-c1ccc(C(=O)NCC2CC2)cc1`, the inhibition in experiment [1] stood at 4.9%; in experiment [2], 3.74%; in experiment [3], 0.6%; in experiment [4] it was 0.04%; in experiment [5] it was 0.31%; in [6], 3.05%. The inhibition in experiment [7] was 4.51%; in [8], 1.49%; in [9], 2.85%; in experiment [10] it was 0.67%; in [11], 0.02%; in experiment [12], 2.9%. Also, the inhibition in experiment [13] came to 2.6%; in experiment [14], 1.53%; in [15], 0.34%; in [16] it was 1.63%; in experiment [17] it was 3.6%; in experiment [18], 4.53%. Also, the inhibition in experiment [19] was determined as 5.05%; in [20] it was 6.01%.

Take `Cc1ccc(NC(=O)c2ccnc(N3CCCC3)c2)cc1-c1ccc(C(=O)NCC2CC2)cc1`: the inhibition in [1] was 2.92%; in experiment [2] it was 2.61%; in [3] it was 7.08%; in experiment [4] it was 2.54%; in experiment [5], 3.2%; in experiment [6] it was 0.26%. For the same molecule, the inhibition in experiment [7] is 1.23%; in experiment [8], -3.71%; in experiment [9], 1.56%; in experiment [10], 2.27%; in experiment [11], 2.5%; in [12], 3.64%. The inhibition in [13] was found to be 8.64%; in [14], 1.83%; in experiment [15], 5.14%; in experiment [16], 1.62%; in experiment [17], 3.81%; in [18] it was 9.41%. Further, the inhibition turned out to be 7.36% in experiment [19] and 4.38% in experiment [20].

Regarding `CN(C)c1cc2c(Nc3ccc4nc(Cc5ccccc5)[nH]c4c3)ncnc2cn1`, the inhibition worked out at 19.2% in experiment [1]; 7.07% in [2]; 7.56% in experiment [3]; 2.88% in experiment [4]; 6.63% in experiment [5]; 1.39% in [6]. In addition, the inhibition is 7.78% in experiment [7]; 7.36% in [8]; 33% in experiment [9]; 6.47% in experiment [10]; 3.97% in experiment [11]; 9.84% in [12]. In addition, the inhibition in experiment [13] was determined as 32.1%; in experiment [14], 7.8%; in [15], 28.7%; in [16], 1.94%; in experiment [17], 8.97%; in experiment [18], 0.15%. Besides, the inhibition amounted to 5.85% in experiment [19] and 2.63% in [20].

In the case of `O=C1NC(=O)C(c2ccccc2Cl)=C1Nc1cccc(O)c1`, the inhibition in experiment [1] was 0.62%; in experiment [2], 2.13%; in [3], 2.69%; in [4], -1.05%; in [5], -0.04%; in [6] it was 0.38%. Further, the inhibition in experiment [7] came out at 1.68%; in [8], 2.08%; in [9] it was 5.21%; in experiment [10] it was 0.86%; in [11], 1.2%; in experiment [12], 5.68%. For the same molecule, the inhibition in experiment [13] was found to be 3.94%; in experiment [14], 1.34%; in experiment [15], 2.65%; in [16], 1.63%; in [17] it was 4.66%; in experiment [18], 1.79%. For the same molecule, the figures for the inhibition in experiment [19] and in experiment [20] were -0.4% and 3.23%, respectively.

`COc1cc2ncn(-c3cc(O[C@H](C)c4ccccc4Cl)c(C(N)=O)s3)c2cc1OC`: the inhibition was determined as 27.1% in [1]; 4.82% in experiment [2]; 14.6% in experiment [3]; 5.66% in experiment [4]; 32.1% in experiment [5]; 4.1% in [6]. The inhibition in experiment [7] came out at 13.9%; in [8] it was 5.7%; in [9] it was 27.7%; in [10] it was 3.77%; in [11] it was 11.3%; in [12], 6.61%. In addition, the inhibition in [13] worked out at 27.9%; in experiment [14], 5.21%; in [15] it was 23.9%; in experiment [16] it was 5.63%; in [17], 22.6%; in experiment [18], 4.85%. The inhibition amounted to 17% in experiment [19] and 29.3% in [20].

Consider `CNC(=O)c1cncc(/C=C/c2c(Cl)cccc2Cl)c1`, for which the inhibition in experiment [1] is 33.4%; in [2], 2.74%; in experiment [3], 1.88%; in [4] it was 0.36%; in [5], 0.46%; in [6], -1.49%. The inhibition in [7] came out at 10.9%; in [8] it was 1.21%; in experiment [9], 9.89%; in experiment [10], 3.47%; in [11], 5.04%; in experiment [12] it was 11.1%. In addition, the inhibition amounted to 48.7% in experiment [13]; 7.62% in experiment [14]; 43.5% in [15]; 2.3% in experiment [16]; 2.24% in experiment [17]; 2.67% in experiment [18]. In addition, the inhibition in experiment [19] turned out to be 1.88%; in [20] it was 3.75%.

For orientation: inhibition means the drop in the measured response relative to a control, in per cent.

The values are drawn from ChEMBL document CHEMBL1961873, “Compounds: GSK PKIS; Assays: Nanosyn kinase panel” (2012).
